Data taken from the supplement of paper PMC3334620.
Whole data set: some 33,000 sequences, median “E-score (-0.5 to 0.5)” near -0.035, cut for the highest 2% near 0.34. Many of the other results were omitted from the sample, so the highest values are more common in it than they were.

target: T1, Mot3 (UniProt P54785); experiment: PBM E-score (8-mer binding enrichment) (E-score (-0.5 to 0.5)); higher = stronger / more preferred TF binding; details: protein concentration: 200 nM; construct: GST-full length
T1 sequence: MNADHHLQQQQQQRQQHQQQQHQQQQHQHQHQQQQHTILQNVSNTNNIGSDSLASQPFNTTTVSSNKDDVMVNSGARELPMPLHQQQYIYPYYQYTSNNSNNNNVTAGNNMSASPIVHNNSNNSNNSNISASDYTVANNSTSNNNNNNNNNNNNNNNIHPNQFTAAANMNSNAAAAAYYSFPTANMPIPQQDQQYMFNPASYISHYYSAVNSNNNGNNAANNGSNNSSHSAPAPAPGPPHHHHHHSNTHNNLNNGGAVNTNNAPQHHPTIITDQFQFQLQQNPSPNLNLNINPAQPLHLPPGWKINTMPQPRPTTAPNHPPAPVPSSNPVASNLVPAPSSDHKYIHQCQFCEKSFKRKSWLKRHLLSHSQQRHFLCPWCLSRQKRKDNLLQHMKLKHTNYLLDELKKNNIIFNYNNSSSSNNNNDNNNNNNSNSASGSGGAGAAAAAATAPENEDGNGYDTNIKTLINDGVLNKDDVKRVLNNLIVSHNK
Experimental: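 Universal 'all 10-mer' protein binding microarrays (Agilent AMADID 015681) probed with GST-tagged S. cerevisiae TFs (full-length or DBD) made by in vitro transcription/translation (PURExpress), about 100-200 nM. Bound TF was detected with fluorescent anti-GST. Each ungapped 8-mer (which stands for itself and its reverse complement) is scored by the PBM enrichment score (E-score), a modified Wilcoxon-Mann-Whitney statistic from -0.5 to +0.5, computed with the Universal PBM Analysis Suite. Scale: above 0.35 generally sequence-specific binding.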

Row | Sequence | PBM E-score
1 | AGGTTGGA | -0.173
2 | ACGAAAGG | 0.153
3 | TGGAACCA | -0.133
4 | TATGTAAA | 0.434
5 | ACCAGGCC | -0.0646
6 | GATTAGCA | -0.0223
7 | GATAGGCC | 0.0586
8 | AGGTGTGC | 0.0416
9 | GCGTAACA | 0.196
10 | GAGAAATC | -0.077
11 | TACAGCGA | -0.184
12 | AAGCCACT | -0.172
13 | AATTACCA | 0.174
14 | CGATGGGA | -0.272
15 | CTCAGGCC | -0.129
16 | GTGAGAGA | 0.0715
17 | CTCTACAC | 0.223
18 | GTGGCGCA | -0.0264
19 | CGGGGAAC | -0.0973
20 | AGGAACAC | 0.404
21 | GTCGTGTA | 0.376
22 | ACCGTGCC | 0.336
23 | CATTCCGC | -0.146
24 | AATTACAA | 0.362
25 | AAGCAAGC | -0.162

Row | Sequence | PBM E-score
26 | GACAACAC | 0.261
27 | CTACATTC | 0.0249
28 | CGTGTAAG | 0.38
29 | CGGTACAC | 0.00913
30 | GATTTCGC | 0.167
31 | AGGTACCT | 0.434
32 | GTCAGGAA | 0.277
33 | GCGGCAAC | -0.0624
34 | CGACTTCC | -0.0315
35 | CCGTGTTA | 0.376
36 | CTAAGGAA | 0.366
37 | AGCAGGTC | -0.0131
38 | GGTAGGTA | 0.269
39 | TGTAAACA | 0.387
40 | TTGCCCAA | 0.111
41 | ATTTCCAA | 0.0549
42 | CAGCGAGG | -0.276
43 | CCCAGCGC | -0.0444
44 | TCAGGCGA | -0.0408
45 | CTGTCTCA | -0.258
46 | CAGGCATA | 0.319
47 | CGCATGTC | 0.146
48 | CACAACAC | 0.302
49 | ACCGGTAT | -0.135
50 | ACGGAACC | 0.0959

Row | Sequence | PBM E-score
51 | GCATGTTA | 0.385
52 | AAAACATA | 0.314
53 | TAACACAA | 0.332
54 | AGATTACT | 0.101
55 | GTGCGATA | -0.123
56 | CCCATGAG | -0.314
57 | AGTGTTAA | 0.264
58 | CAAACGTG | 0.0815
59 | AAGCCTCC | -0.243
60 | AGGAACGA | 0.44
61 | CGCCACCC | -0.0907
62 | ATGTTTAC | 0.374
63 | ACAGACGT | 0.119
64 | GAGGAAAA | 0.0527
65 | ATACGGTC | -0.061
66 | GCTGTGTA | 0.354
67 | ACTAGGCC | -0.141
68 | CGGAACTC | -0.29
69 | AGTGCCAC | -0.35
70 | TACACAAA | 0.369
71 | ATGTACAG | 0.247
72 | ATTTACAC | 0.412
73 | GGTAAACA | 0.323
74 | CAGAGGCA | 0.299
75 | AATTTCCT | 0.364

Row | Sequence | PBM E-score
76 | ACTGAGAG | -0.0806
77 | GCGTGTTA | 0.393
78 | ATCATGTC | 0.245
79 | ACACCTGT | 0.193
80 | GAAGGAGC | -0.251
81 | TCTGTACA | 0.235
82 | AAGGAAAT | 0.426
83 | ATTATGTA | 0.339
84 | AGTGCCGC | -0.373
85 | TCGAGGCA | 0.346
86 | AGGGAAAG | -0.0829
87 | ATCAGGAC | -0.157
88 | CACGTGTA | 0.383
89 | ATGAACAT | 0.252
90 | AAACGTGC | 0.118
91 | ACACGTTC | 0.303
92 | GCGTTCTA | -0.106
93 | TAAGGAGA | -0.0944
94 | GCTGTGAA | 0.0424
95 | CGTGTACC | 0.277
96 | ATAACAGG | 0.229
97 | AGGAACAG | 0.434
98 | CGTAGCCC | -0.0561
99 | GAAGGCCC | 0.122
100 | CGTTTAGA | 0.0393

Row | Sequence | PBM E-score
101 | AAAGCGTA | 0.0441
102 | AACATGAC | 0.359
103 | TACACGTA | 0.362
104 | TATGTTAA | 0.396
105 | TCGACTAA | -0.0673
106 | ATACCTAA | 0.071
107 | ACCTTGCT | -0.0444
108 | CACATGTA | 0.344
109 | CCAAGGCC | -0.14
110 | CTACACGC | 0.356
111 | TGTTAACA | 0.361
112 | ATTAGGCC | -0.111
113 | GTTCCTAA | 0.431
114 | CGTATGTA | 0.309
115 | CCGTTGTA | 0.125
116 | CCTTTACC | 0.102
117 | CCTTCAGA | -0.0591
118 | ATGTGTTA | 0.316
119 | AATTGCCT | 0.472
120 | AATAGGAT | -0.00596
121 | CGCTCCAC | -0.234
122 | CCCTGGCC | -0.264
123 | GCAGTCAC | 0.305
124 | AGGAAAGA | 0.282
125 | CGCCTTAA | 0.323

Row | Sequence | PBM E-score
126 | ATACATGG | 0.374
127 | ACCCAGCC | -0.259
128 | AGCCAAAT | -0.0958
129 | GCATTCAC | 0.0735
130 | GTGAAGTA | 0.0411
131 | TTAAGTAA | 0.0348
132 | CAGAAATG | 0.00635
133 | GGCTCTGA | 0.00444
134 | ATGCAGGA | 0.0312
135 | GACACGTA | 0.26
136 | GAGGCAAA | 0.328
137 | CTAGCACC | -0.0791
138 | GTCAGAGA | -0.242
139 | GACATCGC | 0.0096
140 | AGTACATC | 0.166
141 | AGGGCACA | 0.3
142 | AACGTGCC | 0.397
143 | ACGTACAT | 0.286
144 | CCCCATAC | 0.00082
145 | TCTATAGA | -0.152
146 | CTAAGGAG | -0.254
147 | CTAGGAGC | -0.225
148 | GGCGTTAA | 0.149
149 | CTTACACA | 0.3
150 | AAAGCACT | -0.216

Row | Sequence | PBM E-score
151 | ATGTAACA | 0.373
152 | ATAAACCG | -0.195
153 | CCCAGATC | -0.111
154 | GGTATGTA | 0.343
155 | ATTTAACG | 0.247
156 | CAGTGTTA | 0.212
157 | AAAGTCGG | -0.0308
158 | CAGAAACG | 0.0904
159 | GAACCATC | -0.0773
160 | CAATGTAC | 0.184
161 | AGGCAAGC | 0.489
162 | AAAGGAAT | -0.0306
163 | ATCAACAG | 0.0788
164 | TAGGCATA | 0.28
165 | AAGGAAAC | 0.423
166 | GAACATGA | 0.238
167 | AAGGTGGC | -0.095
168 | GGGTTCTA | -0.176
169 | GCATTAGA | -0.0607
170 | ACGCACTG | 0.00111
171 | GTGCGTAA | 0.356
172 | CCAGACGG | -0.383
173 | CGGAAAGC | -0.151
174 | ATTTTACA | 0.336
175 | ACACTGAC | 0.196
